Assay results from publication PMC5540273 (PLoS ONE, 2017).

system: T1, OSR1; details: concentration: 1 μM, replicates: in singlicate; n = 1
T1 construct: gene OXSR1
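Also: KINOMEscan kinase panel screen.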

SMILES | %Inh [%]
Cc1ccc(C(=O)Nc2ccc(Nc3ccnc4cc(-c5ccccn5)ccc34)cc2O)cc1.Cl [GW440146] | 1
Cl.c1ccc(-c2n[nH]cc2-c2ccnc(-c3ccc(CN4CCOCC4)cc3)c2)nc1 [GW776245] | 0
Cn1cncc1-c1ccc2ncnc(Nc3ccc(OCc4ccccc4)cc3)c2c1 [GW320571] | 19
Clc1cc(Cl)cc(Nc2ccnc(Nc3cc(Cl)cc(Cl)c3)n2)c1 [GSK175726] | 0
Cc1cccc(-c2nc(-c3ccc(S(C)(=O)=O)cc3)sc2-c2ccnc(NCCc3ccccc3)c2)c1 | 0
Cc1cccc(-c2nc(Nc3ccncc3)c3ccccc3n2)n1 [GW855857] | 0
COc1ccc(Nc2nccc(-c3cccc(NC(=O)c4cc5cc(F)ccc5[nH]4)c3)n2)cc1 [GSK1229782] | 18
COc1cc2ncn(-c3cc(OCC4CCCO4)c(C(N)=O)s3)c2cc1OC (stereo not drawn) [GSK204607] | 0
COc1ccc(CNC(=O)NC2CCN(c3ccnc(Nc4cc(OC)c(OC)c(OC)c4)n3)C2)cc1 (stereo not drawn) [GSK1379748] | 0
CC(C)(C)c1ccc(C(=O)Nc2cn3cc(Cl)ccc3n2)cc1 | 0
O=C(Nc1n[nH]c2cc(-c3cccc(F)c3F)ccc12)C1CC1 [SB-733894] | 0
CCn1c(-c2ccccn2)nc2cnccc21 [SB-736398] | 0
Cn1ccc2ncnc(Oc3cccc(C(=O)Nc4ccccc4)c3)c21 | 0
Fc1cc(Cl)ccc1Nc1ccnc2cc(-c3ccc(CN4CCCCC4)o3)ccc12 [GW560116] | 0
O=S(=O)(c1ccc(-c2ccnc3[nH]ccc23)cc1)N1CCCC1 [GSK846226] | 4
CC(C)(C)c1ccc(C(=O)Nc2cn3cc(-c4cccnc4)ccc3n2)cc1 | 0
O=C(Nc1n[nH]c2nc(-c3nccs3)c(Br)cc12)C1CCCC1 [SB-742609] | 7
COc1ccc(Nc2nccc(NCCNC(=O)Nc3ccccc3F)n2)cc1 [GSK1379901] | 8

SMILES | %Inh [%]
O=C1NC(=O)C(N2CCc3ccccc32)=C1c1ccccc1Cl [SB-373598] | 63
O=C(Nc1ccccc1)Nc1cccc(Oc2ccc3nccn3n2)c1 | 0
COc1cc(Nc2nccc(N3CCC(NC(=O)Nc4cc(C)ccc4C)C3)n2)cc(OC)c1OC (stereo not drawn) [GSK1379762] | 9
COc1ccccc1CNC(=O)c1cc(C(=O)c2ccccc2C)c[nH]1 [GSK364507] | 8
COc1cc2ncnc(Nc3ccc4nc(-c5ccccc5)[nH]c4c3)c2cc1OC.Cl [GW282450] | 11
Cc1cccc(-c2nc(Nc3ccc4[nH]ncc4c3)c3ccccc3n2)n1 [GW857175] | 25
O=c1cc(N2CCOCC2)nc2n(Cc3cccc(Cl)c3Cl)ccn12 [GSK2286295] | 14
CN(C)CCN(C)C(=O)c1cc(-c2ccncc2)c(-c2ccc(Cl)c(O)c2)o1.Cl.Cl [SB-710397] | 4
COc1ccc2nc(-c3cccc(C)n3)nc(Nc3ccncc3)c2c1 [GSK204919] | 10
Cl.Oc1ccc(-c2nc(-c3ccccc3)[nH]c2-c2ccncc2)cc1 [SB-428218] | 0
Cn1ccc2ncnc(Oc3ccc(NC(=O)Nc4ccccc4)cc3)c21 | 0
COC(=O)c1c(-c2ccccc2)c2cc(C(=O)O)ccc2c(=O)n1Cc1ccccc1 | 0
CS(=O)(=O)c1ccc(-c2nc3n(c2-c2ccncc2)CCC3)cc1 [SKF-105942] | 0
NC(=O)c1nnc2ccccc2c1N | 31
Cc1cc(NCC(c2ccccc2)c2ccccc2)nc(NCc2ccc(C(F)(F)F)cc2)n1 [GW497681] | 3
O=C(Nc1ccc2c(c1)OCO2)NC1CCN(c2ccnc(Nc3ccc(F)cc3)n2)C1 (stereo not drawn) [GSK1379724] | 0
Cl.NC(=O)c1cccc(Nc2nccc(Nc3ccc(Oc4cccc(Cl)c4)c(Cl)c3)n2)c1 [GW659008] | 8
COC(=O)c1c(-c2ccccc2)c2cc(OC)ccc2c(=O)n1Cc1ccccc1 | 0

system: PAK1; details: concentration: 1 μM, replicates: in singlicate; n = 1

SMILES | %Inh [%]
Cc1ccc(C(=O)Nc2ccc(Nc3ccnc4cc(-c5ccccn5)ccc34)cc2O)cc1.Cl [GW440146] | 12
Cl.c1ccc(-c2n[nH]cc2-c2ccnc(-c3ccc(CN4CCOCC4)cc3)c2)nc1 [GW776245] | 6
Cn1cncc1-c1ccc2ncnc(Nc3ccc(OCc4ccccc4)cc3)c2c1 [GW320571] | 0
Clc1cc(Cl)cc(Nc2ccnc(Nc3cc(Cl)cc(Cl)c3)n2)c1 [GSK175726] | 12
Cc1cccc(-c2nc(-c3ccc(S(C)(=O)=O)cc3)sc2-c2ccnc(NCCc3ccccc3)c2)c1 | 18
Cc1cccc(-c2nc(Nc3ccncc3)c3ccccc3n2)n1 [GW855857] | 0
COc1ccc(Nc2nccc(-c3cccc(NC(=O)c4cc5cc(F)ccc5[nH]4)c3)n2)cc1 [GSK1229782] | 36
COc1cc2ncn(-c3cc(OCC4CCCO4)c(C(N)=O)s3)c2cc1OC (stereo not drawn) [GSK204607] | 0
COc1ccc(CNC(=O)NC2CCN(c3ccnc(Nc4cc(OC)c(OC)c(OC)c4)n3)C2)cc1 (stereo not drawn) [GSK1379748] | 3
CC(C)(C)c1ccc(C(=O)Nc2cn3cc(Cl)ccc3n2)cc1 | 0
O=C(Nc1n[nH]c2cc(-c3cccc(F)c3F)ccc12)C1CC1 [SB-733894] | 3
CCn1c(-c2ccccn2)nc2cnccc21 [SB-736398] | 22
Cn1ccc2ncnc(Oc3cccc(C(=O)Nc4ccccc4)c3)c21 | 0
Fc1cc(Cl)ccc1Nc1ccnc2cc(-c3ccc(CN4CCCCC4)o3)ccc12 [GW560116] | 2
O=S(=O)(c1ccc(-c2ccnc3[nH]ccc23)cc1)N1CCCC1 [GSK846226] | 0
CC(C)(C)c1ccc(C(=O)Nc2cn3cc(-c4cccnc4)ccc3n2)cc1 | 36
O=C(Nc1n[nH]c2nc(-c3nccs3)c(Br)cc12)C1CCCC1 [SB-742609] | 16
COc1ccc(Nc2nccc(NCCNC(=O)Nc3ccccc3F)n2)cc1 [GSK1379901] | 0

SMILES | %Inh [%]
O=C1NC(=O)C(N2CCc3ccccc32)=C1c1ccccc1Cl [SB-373598] | 10
O=C(Nc1ccccc1)Nc1cccc(Oc2ccc3nccn3n2)c1 | 0
COc1cc(Nc2nccc(N3CCC(NC(=O)Nc4cc(C)ccc4C)C3)n2)cc(OC)c1OC (stereo not drawn) [GSK1379762] | 11
COc1ccccc1CNC(=O)c1cc(C(=O)c2ccccc2C)c[nH]1 [GSK364507] | 6
COc1cc2ncnc(Nc3ccc4nc(-c5ccccc5)[nH]c4c3)c2cc1OC.Cl [GW282450] | 9
Cc1cccc(-c2nc(Nc3ccc4[nH]ncc4c3)c3ccccc3n2)n1 [GW857175] | 0
O=c1cc(N2CCOCC2)nc2n(Cc3cccc(Cl)c3Cl)ccn12 [GSK2286295] | 22
CN(C)CCN(C)C(=O)c1cc(-c2ccncc2)c(-c2ccc(Cl)c(O)c2)o1.Cl.Cl [SB-710397] | 6
COc1ccc2nc(-c3cccc(C)n3)nc(Nc3ccncc3)c2c1 [GSK204919] | 8
Cl.Oc1ccc(-c2nc(-c3ccccc3)[nH]c2-c2ccncc2)cc1 [SB-428218] | 55
Cn1ccc2ncnc(Oc3ccc(NC(=O)Nc4ccccc4)cc3)c21 | 10
COC(=O)c1c(-c2ccccc2)c2cc(C(=O)O)ccc2c(=O)n1Cc1ccccc1 | 14
CS(=O)(=O)c1ccc(-c2nc3n(c2-c2ccncc2)CCC3)cc1 [SKF-105942] | 19
NC(=O)c1nnc2ccccc2c1N | 0
Cc1cc(NCC(c2ccccc2)c2ccccc2)nc(NCc2ccc(C(F)(F)F)cc2)n1 [GW497681] | 0
O=C(Nc1ccc2c(c1)OCO2)NC1CCN(c2ccnc(Nc3ccc(F)cc3)n2)C1 (stereo not drawn) [GSK1379724] | 18
Cl.NC(=O)c1cccc(Nc2nccc(Nc3ccc(Oc4cccc(Cl)c4)c(Cl)c3)n2)c1 [GW659008] | 9
COC(=O)c1c(-c2ccccc2)c2cc(OC)ccc2c(=O)n1Cc1ccccc1 | 31
